# Measured values taken from PubChem BioAssay (NCI).
# This is part of a sample that, as a whole, favours compounds with a hit. Of some 83,000 tested, about 20% had one in any assay.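 Method: cells in 96-well plates; compound added at one concentration; 48 h incubation; percent growth measured; values under 10 scored active.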 Unmarked numbers belong to inactive results. Activity calls are given as the source filed them.
# Legend:
# Assay in all cases: NCI-60 one-dose screen, 48 h (100 = growth as untreated, 0 = no growth, -100 = all killed)
# [1] = tested on: DU-145 prostate; settings: 10 µM unless noted
# [2] = tested on: K-562 leukemia; settings: 10 µM unless noted
# [3] = tested on: MALME-3M melanoma; settings: 10 µM unless noted
# [4] = tested on: MDA-MB-231 breast; settings: 10 µM unless noted
# [5] = tested on: RXF 393 renal; settings: 10 µM unless noted
# [6] = tested on: SF-268 CNS; settings: 10 µM unless noted
# [7] = tested on: SF-295 CNS; settings: 10 µM unless noted
# [8] = tested on: SF-539 CNS; settings: 10 µM unless noted
# [9] = tested on: UACC-257 melanoma; settings: 10 µM
# [10] = tested on: M14 melanoma; settings: 10 µM unless noted
# [11] = tested on: HCT-15 colon; settings: 10 µM unless noted
# [12] = tested on: HT29 colon; settings: 10 µM unless noted
# [13] = tested on: SNB-75 CNS; settings: 10 µM unless noted
# [14] = tested on: SNB-19 CNS; settings: 10 µM unless noted
# [15] = tested on: U251 CNS; settings: 10 µM unless noted
# [16] = tested on: PC-3 prostate; settings: 10 µM unless noted
# [17] = tested on: SK-MEL-5 melanoma; settings: 10 µM unless noted
# [18] = tested on: UACC-62 melanoma; settings: 10 µM unless noted
# [19] = tested on: LOX IMVI melanoma; settings: 10 µM unless noted
# [20] = tested on: SK-MEL-28 melanoma; settings: 10 µM unless noted
SMILES,growth [1] [%],growth [2],growth [3],growth [4],growth [5],growth [6] [%],growth [7],growth [8],growth [9],growth [10],growth [11],growth [12],growth [13] [%],growth [14] [%],growth [15],growth [16] [%],growth [17],growth [18],growth [19],growth [20]
CN1CCN(c2ccc3c(c2)nc(NNC(=O)c2ccncn2)c2cccn23)CC1,27.5,25.6%,43.9%,36.9%,66.5%,26.6,0.713% (active),24.2%,42.8%,9.89% (active),25.1%,32.7%,61.9,35.1,34%,46.5,13.7%,22.2%,11.4%,28.3%
O=C(COc1ccc(C2SCC(=O)N2c2ccccc2)cc1)c1ccccc1 (stereo not given),102,88.9%,100%,81.6%,91.2%,93.4,96.9%,101%,102%,102%,97.2%,105%,87.5,99.4,95.8%,80.5,94.4%,68.6%,93.3%,105%
CCCCCc1ccc(S(=O)(=O)N(C(C)=O)c2cccc(-c3csc(N(CCN4CCN(C)CC4)C(C)=O)n3)c2)cc1,41.6,-26.2% (active),-85.6% (active),4.58% (active),-59.2% (active),63.2,-68.1% (active),-80.9% (active),-52.6% (active),-71.7% (active),-13.6% (active),-41.4% (active),64,60.6,-10.8% (active),62.5,-97.7% (active),-71.4% (active),-92.1% (active),-85.8% (active)
CCOC(=O)C1=C(C)Nc2nc3ccccc3n2C1c1ccccc1 (stereo not given),105,76.1%,94.3%,95.8%,107%,102,102%,96.9%,97.4%,102%,90.8%,97.9%,99.1,97.8,101%,97.7,99.3%,85.7%,90.4%,109%
NC(=O)c1c(NC(=O)c2cccc(OC(F)(F)F)c2)sc2c1CCC(=O)C2,107,13.5%,81.3%,63.3%,36.4%,55.7,46.1%,25.7%,81.8%,37.6%,19.2%,40.3%,43.6,43.1,28.7%,21.3,95.4%,60.7%,28.5%,82.6%
N#C/C(=C\c1ccc2ccccc2c1)C(=O)Nc1sc2c(c1C#N)CCC2,103,96.2%,116%,98.1%,107%,103,95.3%,102%,108%,106%,99%,121%,102,98.9,99%,98.1,98%,90.3%,95.6%,113%
Nc1nc(-c2cccc([N+](=O)[O-])c2)c(N=Nc2ccccc2Cl)s1,52.6,52.5%,111%,54.1%,-13.6% (active),68.4,70.8%,17.8%,104%,77.7%,48.9%,87.1%,76.8,82,43.9%,64.9,80.8%,71.6%,25.3%,93.7%
